# The supplement of paper PMC10037445
# Over roughly 2,900 compounds, “NF-kB SEAP reporter activity, fold change vs agonist alone” has its median near 0.99; the highest 2% begin near 2.6. This excerpt belongs to a sample that is enriched for the highest values.
# Legend:
# [1] = test system: RAW-Dual; test: NF-kB SEAP reporter activity, fold change vs agonist alone; higher = enhanced NF-kB activity
# Method in brief: (§1)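 Cytotoxic wells were those whose IncuCyte confluency was below 70% of agonist controls in both mask sets. The cells were RAW-Dual macrophages at 50,000 cells/well in DMEM on 384-well plates, dosed with 50 nL of library stock by pin tool, stimulated with a PRR agonist 1 h later, and kept at 37 °C, 5% CO2 for 20 hours. IRF and NF-κB reporter activity, as fold change over agonist-alone wells, came from supernatant read by QuantiLuc luminescence and QuantiBlue absorbance, respectively.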
# [2] = test system: RAW-Dual; test: NF-kB SEAP reporter activity, fold change vs agonist alone; cytotoxicity flag (confluency mask): not cytotoxic; higher = enhanced NF-kB activity
# Method in brief: as §1
# [3] = test system: RAW-Dual; test: NF-kB SEAP reporter activity, fold change vs agonist alone; cytotoxicity flag (confluency mask): cytotoxic (confluency <70% of control); higher = enhanced NF-kB activity
# Method in brief: as §1
# [4] = library stock concentration (final ~1000-fold dilution): 10 mM, cytotoxicity flag (confluency mask): not cytotoxic, agonist: Imiquimod (TLR7) […]
# [5] = library stock concentration (final ~1000-fold dilution): 10 mM, cytotoxicity flag (confluency mask): not cytotoxic, agonist: MPLA (TLR4) […]
# [6] = agonist: ODN 1826 (TLR9) 0.5 ug/mL
# [7] = agonist: Pam2CSK4 (TLR2/6) 0.1 ug/mL
# [8] = agonist: Pam3CSK4 (TLR2/1) 0.1 ug/mL
smiles,measurement,setting,value
Cc1c(CN2CCN(C(=O)C(C)O)CC2)sc2c(N3CCOCC3)nc(-c3cnc(N)nc3)nc12 (stereo not drawn),NF-kB SEAP reporter activity,[1]; [4],1
same,NF-kB SEAP reporter activity,[1]; [5],1.08
COC1(c2sc3c(N4CCOCC4)nc(-c4cnc(N)nc4)nc3c2C)COC1 (library stock concentration (final ~1000-fold dilution): 10 mM),NF-kB SEAP reporter activity,[2]; agonist: LPS (TLR4) 0.1 ug/mL,1.46
same,NF-kB SEAP reporter activity,[2]; [6],0.707
same,NF-kB SEAP reporter activity,[2]; [7],0.459
same,NF-kB SEAP reporter activity,[2]; [8],0.608
COc1ccc(-c2nc(N3CCOCC3)c3sc(CN(C)c4ncc(C(=O)NO)cn4)cc3n2)cn1,NF-kB SEAP reporter activity,"[1]; library stock concentration (final ~1000-fold dilution): 10 mM, cytotoxicity flag (confluency mask): cytotoxic (confluency <70% of control), agonist: Imiquimod (TLR7) […]",2.88
same,NF-kB SEAP reporter activity,"[1]; library stock concentration (final ~1000-fold dilution): 10 mM, cytotoxicity flag (confluency mask): cytotoxic (confluency <70% of control), agonist: MPLA (TLR4) […]",2.66
COC1(c2sc3c(N4CCOCC4)nc(-c4cnc(N)nc4)nc3c2C)COC1,NF-kB SEAP reporter activity,[1]; [4],0.913
same,NF-kB SEAP reporter activity,[1]; [5],1.05
COc1ccc(-c2nc(N3CCOCC3)c3sc(CN(C)c4ncc(C(=O)NO)cn4)cc3n2)cn1 (library stock concentration (final ~1000-fold dilution): 10 mM),NF-kB SEAP reporter activity,[3]; agonist: LPS (TLR4) 0.1 ug/mL,4.34
same,NF-kB SEAP reporter activity,[3]; [6],2.1
same,NF-kB SEAP reporter activity,[3]; [7],1.3
same,NF-kB SEAP reporter activity,[3]; [8],1.6
Cc1c(CN2CCN(C(=O)C(C)O)CC2)sc2c(N3CCOCC3)nc(-c3cnc(N)nc3)nc12 (stereo not drawn) (library stock concentration (final ~1000-fold dilution): 10 mM),NF-kB SEAP reporter activity,[2]; agonist: LPS (TLR4) 0.1 ug/mL,1.32
same,NF-kB SEAP reporter activity,[2]; [6],0.763
same,NF-kB SEAP reporter activity,[2]; [7],0.412
same,NF-kB SEAP reporter activity,[2]; [8],0.661
CC(C)(CNC(=O)c1cccc(-c2noc(C(F)(F)F)n2)c1)c1coc(-c2ccccc2)n1 (library stock concentration (final ~1000-fold dilution): 10 mM),NF-kB SEAP reporter activity,[2]; agonist: LPS (TLR4) 0.1 ug/mL,1.03
same,NF-kB SEAP reporter activity,[2]; [6],1.03
same,NF-kB SEAP reporter activity,[2]; [7],0.625
same,NF-kB SEAP reporter activity,[2]; [8],0.745
CC(C)(CNC(=O)c1cccc(-c2noc(C(F)(F)F)n2)c1)c1coc(-c2ccccc2)n1,NF-kB SEAP reporter activity,[1]; [4],0.959
same,NF-kB SEAP reporter activity,[1]; [5],1.09
Nc1ncn(C2OC(CO)C(O)C2O)c(=O)n1 (stereo not drawn),NF-kB SEAP reporter activity,[1]; [4],2.59
same,NF-kB SEAP reporter activity,[1]; [5],2.47
Nc1ncn(C2OC(CO)C(O)C2O)c(=O)n1 (stereo not drawn) (library stock concentration (final ~1000-fold dilution): 10 mM),NF-kB SEAP reporter activity,[2]; agonist: LPS (TLR4) 0.1 ug/mL,1.06
same,NF-kB SEAP reporter activity,[2]; [6],1.91
same,NF-kB SEAP reporter activity,[2]; [7],0.631
same,NF-kB SEAP reporter activity,[2]; [8],0.71
Nc1ncn(C2CC(O)C(CO)O2)c(=O)n1 (stereo not drawn) (library stock concentration (final ~1000-fold dilution): 10 mM),NF-kB SEAP reporter activity,[2]; agonist: LPS (TLR4) 0.1 ug/mL,1.55
same,NF-kB SEAP reporter activity,[2]; [6],1.41
same,NF-kB SEAP reporter activity,[2]; [7],1.14
same,NF-kB SEAP reporter activity,[2]; [8],1.26
Nc1ccn(C2OC(CO)C(O)C2O)c(=O)n1 (stereo not drawn),NF-kB SEAP reporter activity,"[1]; library stock concentration (final ~1000-fold dilution): 10 mM water, cytotoxicity flag (confluency mask): not cytotoxic, agonist: Imiquimod (TLR7) […]",1.46
same,NF-kB SEAP reporter activity,"[1]; library stock concentration (final ~1000-fold dilution): 10 mM water, cytotoxicity flag (confluency mask): not cytotoxic, agonist: MPLA (TLR4) […]",1.33
Nc1ccn(C2OC(CO)C(O)C2O)c(=O)n1 (stereo not drawn) (library stock concentration (final ~1000-fold dilution): 10 mM water),NF-kB SEAP reporter activity,[2]; agonist: LPS (TLR4) 0.1 ug/mL,1.92
same,NF-kB SEAP reporter activity,[2]; [6],1.7
same,NF-kB SEAP reporter activity,[2]; [7],1.85
same,NF-kB SEAP reporter activity,[2]; [8],1.83
Nc1ncn(C2CC(O)C(CO)O2)c(=O)n1 (stereo not drawn),NF-kB SEAP reporter activity,[1]; [4],1.58
same,NF-kB SEAP reporter activity,[1]; [5],1.38
O=C(O)CC(C(=O)O)N1C(=O)/C(=C2/C(=O)Nc3ccc(Br)cc32)SC1=S (stereo not drawn),NF-kB SEAP reporter activity,[1]; [4],1.33
same,NF-kB SEAP reporter activity,[1]; [5],1.72
O=C(O)CC(C(=O)O)N1C(=O)/C(=C2/C(=O)Nc3ccc(Br)cc32)SC1=S (stereo not drawn) (library stock concentration (final ~1000-fold dilution): 10 mM),NF-kB SEAP reporter activity,[2]; agonist: LPS (TLR4) 0.1 ug/mL,0.98
same,NF-kB SEAP reporter activity,[2]; [6],1.56
same,NF-kB SEAP reporter activity,[2]; [7],1.02
same,NF-kB SEAP reporter activity,[2]; [8],1.06
COc1ccccc1Oc1c(NS(=O)(=O)c2ccc(C(C)(C)C)cc2)nc(-c2ncccn2)nc1OCCO.O (library stock concentration (final ~1000-fold dilution): 10 mM),NF-kB SEAP reporter activity,[2]; agonist: LPS (TLR4) 0.1 ug/mL,1.15
same,NF-kB SEAP reporter activity,[2]; [6],1.01
same,NF-kB SEAP reporter activity,[2]; [7],1.06
same,NF-kB SEAP reporter activity,[2]; [8],1.1
COc1ccccc1Oc1c(NS(=O)(=O)c2ccc(C(C)(C)C)cc2)nc(-c2ncccn2)nc1OCCO.O,NF-kB SEAP reporter activity,[1]; [4],1.02
same,NF-kB SEAP reporter activity,[1]; [5],1.1
CC(C)OC(=O)CCC/C=C\CC1C(O)CC(O)C1CCC(O)CCc1ccccc1 (stereo not drawn),NF-kB SEAP reporter activity,[1]; [5],1.43
CC(C)OC(=O)CCC/C=C\CC1C(O)CC(O)C1CCC(O)CCc1ccccc1 (stereo not drawn) (library stock concentration (final ~1000-fold dilution): 10 mM),NF-kB SEAP reporter activity,[2]; agonist: LPS (TLR4) 0.1 ug/mL,1.4
same,NF-kB SEAP reporter activity,[2]; [6],0.911
same,NF-kB SEAP reporter activity,[2]; [7],1.1
same,NF-kB SEAP reporter activity,[2]; [8],0.929
COc1cc(OC)c(/C=C2/C(=O)Nc3ccccc32)c(OC)c1,NF-kB SEAP reporter activity,[1]; [4],1.62
same,NF-kB SEAP reporter activity,[1]; [5],1.67
COc1cc(OC)c(/C=C2/C(=O)Nc3ccccc32)c(OC)c1 (library stock concentration (final ~1000-fold dilution): 10 mM),NF-kB SEAP reporter activity,[2]; agonist: LPS (TLR4) 0.1 ug/mL,3.21
same,NF-kB SEAP reporter activity,[2]; [6],2.56
same,NF-kB SEAP reporter activity,[2]; [7],1.33
same,NF-kB SEAP reporter activity,[2]; [8],1.92
Cc1c[nH]c(C=C2C(=O)Nc3ccccc32)c1CCC(=O)O,NF-kB SEAP reporter activity,[1]; [4],0.662
same,NF-kB SEAP reporter activity,[1]; [5],0.848
Cc1c[nH]c(C=C2C(=O)Nc3ccccc32)c1CCC(=O)O (library stock concentration (final ~1000-fold dilution): 10 mM),NF-kB SEAP reporter activity,[2]; agonist: LPS (TLR4) 0.1 ug/mL,0.665
same,NF-kB SEAP reporter activity,[2]; [6],0.926
same,NF-kB SEAP reporter activity,[2]; [7],0.983
same,NF-kB SEAP reporter activity,[2]; [8],0.647
COc1ccc(C(=C2C(=O)Nc3ccccc32)c2ccc(OC)cc2)cc1,NF-kB SEAP reporter activity,[1]; [4],0.748
same,NF-kB SEAP reporter activity,[1]; [5],0.978
COc1ccc(C(=C2C(=O)Nc3ccccc32)c2ccc(OC)cc2)cc1 (library stock concentration (final ~1000-fold dilution): 10 mM),NF-kB SEAP reporter activity,[2]; agonist: LPS (TLR4) 0.1 ug/mL,1.04
same,NF-kB SEAP reporter activity,[2]; [6],0.585
same,NF-kB SEAP reporter activity,[2]; [7],0.692
same,NF-kB SEAP reporter activity,[2]; [8],0.323
NC(N)=NCCCC(N)C(=O)NC(CCCN=C(N)N)C(=O)N1CCCC1C(=O)N1CC(O)CC1C(=O)NCC(=O)NC(Cc1cccs1)C(=O)NC(CO)C(=O)N1Cc2ccccc2CC1C(=O)N1C(C(=O)NC(CCCN=C(N)N)C(=O)O)CC2CCCCC21 (stereo not drawn) (library stock concentration (final ~1000-fold dilution): 2 mM water),NF-kB SEAP reporter activity,[2]; agonist: LPS (TLR4) 0.1 ug/mL,0.985
same,NF-kB SEAP reporter activity,[2]; [6],1.06
same,NF-kB SEAP reporter activity,[2]; [7],1.1
same,NF-kB SEAP reporter activity,[2]; [8],0.962
NC(N)=NCCCC(N)C(=O)NC(CCCN=C(N)N)C(=O)N1CCCC1C(=O)N1CC(O)CC1C(=O)NCC(=O)NC(Cc1cccs1)C(=O)NC(CO)C(=O)N1Cc2ccccc2CC1C(=O)N1C(C(=O)NC(CCCN=C(N)N)C(=O)O)CC2CCCCC21 (stereo not drawn),NF-kB SEAP reporter activity,"[1]; library stock concentration (final ~1000-fold dilution): 2 mM water, cytotoxicity flag (confluency mask): not cytotoxic, agonist: Imiquimod (TLR7) […]",0.945
same,NF-kB SEAP reporter activity,"[1]; library stock concentration (final ~1000-fold dilution): 2 mM water, cytotoxicity flag (confluency mask): not cytotoxic, agonist: MPLA (TLR4) […]",1.05
